Screens as filed in PubChem.
PP5 inh = PP5 (human) phosphatase inhibition | 320,000 compounds, 0.18% hits | P53041 | inhibition, % at 6.7 µM | AID 1987 | purified PP5c, OMFP substrate fluorescence;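 active = inhibition above the campaign's mean inhibition across all tested compounds plus 3 SD, cut at about 9.5% in these data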;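 also: 0% = DMSO only and 100% = 100 µM cantharidin control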
PAFAH1B3 FP inh = inhibitors of human PAFAH1B3; Q15102; recombinant PAFAH1B3, FP-rhodamine probe, fluorescence polarization; inhibition, % at 3.39 µM; 340,000 compounds, 0.28% hits; AID 492972;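 active = inhibition above the screen-wide average of all tested compounds plus 3 SD, cut at about 25% in these data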;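 also: 0% = enzyme with DMSO only and 100% = wells lacking PAFAH1B3 protein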
Target sequence (Q15102 whole entry, looked up): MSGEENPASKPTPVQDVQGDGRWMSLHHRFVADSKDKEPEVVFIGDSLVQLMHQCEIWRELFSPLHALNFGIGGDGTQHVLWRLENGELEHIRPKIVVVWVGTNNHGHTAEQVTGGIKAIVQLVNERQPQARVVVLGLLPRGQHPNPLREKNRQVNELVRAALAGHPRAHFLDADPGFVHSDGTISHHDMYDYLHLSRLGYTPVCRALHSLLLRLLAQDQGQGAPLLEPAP
PP1 counter = counter-screen for PP5 inhibitors: inhibitors of human PP1-alpha; purified PP1alpha, OMFP fluorescence; inhibition, % at 6.7 µM; 320,000 compounds, 0.9% hits;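 active = inhibition above the mean inhibition of all tested compounds plus 3 SD, computed separately for each screening campaign, cut at about 15% in these data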
Target sequence (P62136 whole entry, looked up): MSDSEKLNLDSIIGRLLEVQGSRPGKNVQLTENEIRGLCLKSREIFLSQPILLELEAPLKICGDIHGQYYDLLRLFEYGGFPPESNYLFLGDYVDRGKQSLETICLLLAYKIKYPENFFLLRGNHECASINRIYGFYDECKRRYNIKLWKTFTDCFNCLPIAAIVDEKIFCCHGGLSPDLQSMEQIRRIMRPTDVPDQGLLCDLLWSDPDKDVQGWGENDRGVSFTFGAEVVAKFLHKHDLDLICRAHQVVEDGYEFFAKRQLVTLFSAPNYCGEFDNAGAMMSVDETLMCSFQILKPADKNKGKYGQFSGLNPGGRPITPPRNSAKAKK
PAFAH1B2 FP inh = blocks human PAF acetylhydrolase 1b catalytic subunit 2. P68402. recombinant PAFAH1B2, FP-rhodamine activity probe, fluorescence polarization. inhibition, % at 3.39 µM. 340,000 compounds, 1.2% hits;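 active = inhibition above the mean of all tested compounds plus 3 SD, cut at about 24% in these data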;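 also: 0% = enzyme with DMSO and 100% = wells lacking PAFAH1B2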
PAFAH2 inh = PAFAH2 (human) inhibition. AID 492956. inhibition, % at 3.39 µM. Q99487. recombinant PAFAH2, FP-rhodamine activity probe, fluorescence polarization. 340,000 compounds, 0.99% hits;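 active = inhibition above the mean over all tested compounds plus 3 SD, cut at about 30% in these data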;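 also: inhibitors block probe labeling of enzyme so polarization drops; 0% = enzyme with DMSO and 100% = wells lacking PAFAH2 protein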
pPAFAH inh = pPAFAH (human) enzyme inhibition; Q13093; recombinant pPAFAH, FP-rhodamine probe fluorescence polarization; inhibition, % at 3.39 µM; 330,000 compounds, 1.5% hits; AID 463082;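 active = inhibition above the mean inhibition across the screen plus 3 SD, cut at about 25% in these data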;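 also: inhibitors block binding of the rhodamine activity-based probe so polarization drops; 0% = enzyme with DMSO and 100% = wells lacking pPAFAH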
PP1 inh confirm = confirmation of human PP1 phosphatase inhibitors; shares compounds with PP1 counter; inhibition, % at 6.7 µM; AID 2358; purified PP1alpha, OMFP substrate fluorescence; 1,900 compounds, 52% hits;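 active = mean PP1 inhibition above a set limit taken from the earlier primary screen, cut at about 15% in these data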
PP5 inh counter = PP5 phosphatase inhibition, counter-screen for PP1 inhibitors; purified PP5c, OMFP fluorescence; 1,900 compounds, 4% hits; inhibition, % at 6.7 µM; shares compounds with PP1 counter;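 active = mean PP5 inhibition over triplicate wells above about 9.5% taken from the earlier PP1 screen, limit read from the data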
* = called active by the depositor; . = no result shown. Hits are enriched below; roughly 3.4% of the tested compounds scored in any of these assays.

SMILES | PP5 inh | PAFAH1B3 FP inh | PP1 counter | PAFAH1B2 FP inh | PAFAH2 inh | pPAFAH inh | PP1 inh confirm | PP5 inh counter
COc1cc(/C=C2\SC(=S)N(C(C(=O)O)c3ccccc3)C2=O)ccc1O (stereo unspecified) | -1.0 | -121.5 | -0.9 | -82.7 | -146.8 | -38.0 | . | .
CCCOc1ccc(N)cc1N | 11.4* | 15.3 | 15.8* | 7.7 | 8.3 | 26.3* | -2.7 | 23.5*
O=C(N/N=C/c1cc([N+](=O)[O-])ccc1O)NC12CC3CC(CC(C3)C1)C2 | 5.1 | 10.4 | 19.7* | 87.9* | 22.8 | 18.9 | 17.1* | 0.2
O=C(NC1CCCN(Cc2ccccc2F)C1)c1cccs1 (stereo unspecified) | 1.5 | 7.0 | -1.7 | -0.1 | 3.7 | -5.5 | . | .
O=C1NCC(Nc2ccc(Br)cc2)C(=O)N1 (stereo unspecified) | . | 2.1 | . | -2.3 | 4.7 | . | . | .
O=C(Cc1ccc(-c2ccccc2)cc1)OCC(=O)N1CCCC1=O | -1.4 | 3.1 | -3.1 | 2.5 | 9.3 | 0.6 | . | .
CC(CCc1ccco1)NC(=O)CCc1nnc2ccc(NCc3ccc(Cl)cc3)nn12 (stereo unspecified) | 3.0 | 4.4 | 22.4* | 20.6 | 7.4 | 6.6 | 16.6* | -4.1
O=C(Cc1ccc(NC(=O)C2CCCN(C(=O)CCc3ccccc3)C2)cc1)Nc1cccc(C(=O)N2CCCC2)c1 (stereo unspecified) | . | -0.5 | . | 9.2 | 5.3 | . | . | .
NC(=O)CC(NC(=O)c1ccc(Br)cc1)c1ccc(NCc2ccc(F)c(F)c2)c([N+](=O)[O-])c1 (stereo unspecified) | 1.4 | 4.6 | 12.3 | -2.7 | -9.5 | 7.5 | . | .
O=C1CN(C(=O)COC(=O)c2ccc(Br)o2)c2ccccc2N1 | . | -0.6 | . | 4.0 | 6.3 | 3.0 | . | .
COc1ccc(CCNc2ccc(C(CC(N)=O)NC(=O)c3ccc(Br)cc3)cc2[N+](=O)[O-])cc1 (stereo unspecified) | 0.3 | -0.5 | 17.6* | 8.2 | -8.6 | 4.8 | 24.6* | -2.2
CCCCCCCCCCC[N+](C)(C)CC/C=C1/c2ccccc2Sc2ccc(Cl)cc21 | 5.3 | 6.2 | 38.9* | 4.9 | 4.1 | 23.1 | 9.4 | 2.3
CC(NC(=O)C1CC1)C(c1cccs1)N1CCN(c2ccccc2)CC1 (stereo unspecified) | 0.0 | -0.2 | 46.6* | 5.5 | -6.0 | 1.7 | -3.3 | -5.1
CN(c1ccccc1)S(=O)(=O)c1cccc(C(=O)OCC(=O)Nc2ccc(C(N)=O)cc2)c1 | . | 4.4 | . | 1.9 | 1.3 | 5.2 | . | .
COc1c(N2CCN(C(=S)NC3CC4CCC3C4)C(C)C2)c(F)cc2c(=O)c(C(=O)O)cn(C3CC3)c12 (stereo unspecified) | -1.0 | -0.8 | 21.4* | 0.0 | 2.5 | 2.6 | 38.0* | -5.2
Cc1onc(-c2ccccc2)c1C(=O)N(Cc1ccccc1)C(C)C | 0.5 | 3.0 | 2.4 | 2.8 | 0.2 | 0.3 | . | .
COc1ccc2cc3c(N)nn(C(=O)Cc4ccc(Cl)cc4)c3nc2c1 | 1.1 | -0.2 | 21.0* | 7.0 | -10.9 | -3.8 | 11.7 | -4.3
O=c1c(Cl)c(N/N=C/c2ccc(Br)cc2)cnn1-c1ccccc1 | 3.9 | -14.6 | 24.1* | -4.0 | -1.4 | 6.5 | 21.9* | -2.6
O=C(N/N=C/c1ccc([N+](=O)[O-])o1)c1cc(-c2ccc(-c3ccccc3)cc2)nc2ccccc12 | 4.2 | 4.1 | 26.9* | 2.9 | 3.7 | -8.7 | 28.9* | 3.5
Nc1nc(-c2ccco2)cs1 | 0.1 | 9.6 | -1.8 | 5.7 | -1.0 | 8.2 | . | .
Cc1ccc2oc(C(=O)N3CCN(CC(=O)NC(C)C)CC3)c(C)c2c1 | 4.2 | 3.9 | 2.2 | 1.5 | 0.9 | 4.1 | . | .
CC1Nc2ncnc(N3CCc4ccccc4C3)c2N(Cc2ccc(Br)cc2)C1=O (stereo unspecified) | 4.0 | -14.1 | 22.9* | 3.1 | -19.1 | 3.5 | 19.1* | 0.2
CCCCCCCCCC[N+](C)(C)CC/C=C1/c2ccccc2Sc2ccc(Cl)cc21 | 7.6 | 8.3 | 41.1* | 1.6 | -5.6 | 19.9 | 10.9 | 6.2
O=S(=O)(c1cccs1)N1CCN(Cc2cccc(F)c2)CC1 | 2.0 | 5.5 | 27.1* | 2.7 | 5.4 | 5.8 | 0.5 | 0.5
CSc1ncc(C(=O)Nc2ccc(C(C)=O)cc2)c(-c2ccccc2)n1 | -1.2 | 0.6 | 3.5 | 0.7 | -1.3 | -4.8 | . | .
SMILES | PP5 inh | PAFAH1B3 FP inh | PP1 counter | PAFAH1B2 FP inh | PAFAH2 inh | pPAFAH inh | PP1 inh confirm | PP5 inh counter
Cc1cc(C)cc(NS(=O)(=O)c2csc(C(N)=O)c2)c1 | 3.9 | 1.8 | -3.3 | 1.2 | -2.9 | -2.8 | . | .
CCCn1c(=O)c(C(=O)NNC(=O)c2ccccc2[N+](=O)[O-])c(O)c2ccccc21 | 3.5 | 9.2 | 19.9* | 9.6 | -3.1 | 15.2 | 18.3* | -5.0
CC(=O)COC(=O)C1=NN(c2ccccc2)C(=O)CC1 | -1.0 | 2.2 | -3.8 | 1.4 | -0.4 | 5.2 | . | .
COc1ccc(CCNC(=O)c2c(O)c3ccccc3[nH]c2=O)cc1OC | . | 5.5 | . | -3.5 | -3.3 | . | . | .
NS(=O)(=O)c1ccc(NC(=O)c2cc(-c3cccs3)nc3ccccc23)cc1 | 3.1 | -7.9 | 8.1 | -3.4 | -28.1 | -13.2 | . | .
O=C(Nc1ccc2oc(-c3ccncc3)nc2c1)c1ccc2c(c1)OCO2 | 1.0 | 2.4 | 29.5* | 0.6 | 12.6 | 7.0 | 25.3* | 0.8
COc1ccc(-c2csc(NC(=O)CCN3C(=O)C4CC=CCC4C3=O)n2)cc1OC (stereo unspecified) | 5.9 | 4.4 | 25.6* | 2.2 | 0.3 | 4.8 | -3.6 | -2.3
Cc1cccc(C)c1NC(=O)COC(=O)[C@@H]1CCCN1C(=O)c1cccs1 | . | 7.4 | . | -3.8 | -6.3 | -2.0 | . | .
COc1ccc2cc3c(N)nn(C(=O)Cc4c[nH]c5ccccc45)c3nc2c1 | 5.2 | -0.6 | 18.9* | 3.5 | 3.3 | 6.3 | 17.0* | 4.1
Cc1cccc(C)c1NS(=O)(=O)c1ccc(-c2ccc(=O)[nH]n2)o1 | -2.1 | 1.0 | -3.2 | -1.4 | 4.0 | 4.2 | . | .
CCCCc1ccc(N2C(=NC(=O)C3CCCO3)SC3CS(=O)(=O)CC32)cc1 (stereo unspecified) | 1.2 | 6.5 | -2.6 | 4.6 | -1.3 | 7.9 | . | .
Cc1cccc(N2CSC3=C(C#N)C(c4ccc(C)o4)CC(=O)N3C2)c1 (stereo unspecified) | 5.4 | . | 20.2* | . | . | 47.2* | 16.4* | 2.6
O=C(COC(=O)C1CC1)NCc1ccccc1 | . | 1.3 | . | 4.3 | 22.4 | . | . | .
CCOC(=O)c1cnc(-n2[nH]c(C)c(Cc3ccccc3)c2=O)[nH]c1=O | 0.1 | 18.6 | 27.5* | 6.0 | 27.6 | 8.6 | 14.7 | -4.2
COc1ccc(CCNc2ccc(C(CC(N)=O)NC(=O)Cc3ccc(Br)cc3)cc2[N+](=O)[O-])cc1 (stereo unspecified) | -4.9 | -11.3 | 17.7* | 2.4 | -16.8 | -7.2 | 26.0* | -3.3
COc1ccc(C(=O)NCC(=O)Nc2ccc(-c3ccccc3)cc2)cc1 | -1.9 | -12.6 | 19.8* | -5.7 | -14.0 | 2.2 | 32.7* | -2.9
O=C(Nc1ccccn1)c1ccc(Cl)c(S(=O)(=O)N2CCc3ccccc32)c1 | 4.0 | 0.1 | 12.3 | -2.6 | -7.8 | -9.8 | . | .
